Each structure is given as a SMILES string. Several values for one entry are separate records, joined by “and”; a condition that tells them apart may be missing. Equal values may be shown once. Screen size: about 9,600 compounds; about 20 (0.2%) were called active.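 Rule for the calls: active = highest normalized replicate activity of 15 or more, or at least half the replicates reach 15 or more; inactive = neither condition met.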 Only a selection was taken, and actives are over-represented in it overall. A structure can be active in one record and inactive in another.

This is an account of results in PubChem BioAssay AID1053180 (Broad Institute, 2014).

The nature of the test: Pax4 mRNA upregulation in alpha cells – RT-PCR, mouse alpha TC1 cells, single point, primary screen (AID 1053180).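 Note: Pax4 Ct normalized to GAPDH with activation seen as lower delta delta Ct; plate controls were plate neutral control wells for no effect and Pax4 plasmid positive control for full effect.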 Conditions: Pax4 mRNA qPCR, 6 days, at 10 µM, stronger effect = higher value, 100% = Pax4 plasmid added at qPCR. (In general: Real-time PCR tracks product formation cycle by cycle.)
Take `N#C[C@@H]1N[C@@H](CO)[C@@H]1c1ccc(C#CC2CCCCC2)cc1`: the activation is 0.001% (inactive). For `CCC(=O)N1CC2(C1)CN(C(=O)c1cnccn1)[C@@H](CO)c1c2c2ccc(OC)cc2n1C` the value was 0.0005% (inactive); for `O=C(Nc1ccccc1)N1CC(=O)N2[C@@H](CO)[C@H](c3ccc(C#CC4CCCCC4)cc3)[C@@H]2C1`, 0% (inactive). Consider `CO[C@H]1CC[C@@H]2CCOc3ccc(C#N)cc3C(=O)N(C)[C@H](C)C(=O)N(C)C[C@@H]1O2`, for which the activation was 0.001% (inactive).

With `N#Cc1cccc(-c2ccc(C3[C@@H]4CN(C(=O)Nc5ccc(C(F)(F)F)cc5)C[C@H]3N4)cc2)c1` (stereo partly specified), the activation was 8.39% (active) and 0.03% (inactive). `COCCNC(=O)C[C@H]1C[C@@H]2c3cc(NC(=O)CN(C)C)ccc3O[C@@H]2[C@@H](CO)O1`: the activation was 0.003% (inactive).

Take `Cc1cccc(-c2ccc(C3[C@@H]4CN(C(=O)Nc5ccc(F)cc5)C[C@H]3N4)cc2)c1` (stereo partly specified): the activation was 0.272% (inactive). In the case of `C[C@@H]1CCCCO[C@H](CN(C)C(=O)Nc2ccc3c(c2)OCO3)[C@H](C)CN([C@H](C)CO)C(=O)c2cc(NS(=O)(=O)c3ccc(F)cc3)ccc2O1`, the activation is 0.0035% (inactive). Consider `C(=C\c1ccc(C2[C@@H]3CN(Cc4nccs4)C[C@H]2N3)cc1)/c1ccccc1` (stereo partly specified), for which the activation was 0.714% (inactive) and 0.0635% (inactive). Next, `Cc1ccccc1-c1ccc(C2[C@@H]3CN(Cc4ccc5c(c4)OCO5)C[C@H]2N3)cc1` (stereo partly specified): 0.039% (inactive) and 0.046% (inactive). For `O=C(c1ccc2c(c1)OCO2)N1C[C@@H]2N[C@H](C1)C2c1ccc(/C=C/c2ccccc2)cc1` (stereo partly specified) the value was 0.452% (inactive) and 0.1% (inactive); for `COc1cccc(-c2cccc(-c3nc(C(=O)O)cc4c3[C@H](CCO)N(S(=O)C(C)(C)C)C4)c2)c1` (stereo partly specified), 0.001% (inactive); for `Cc1cccc(-c2ccc(C3[C@@H]4CN(Cc5cccc(F)c5)C[C@H]3N4)cc2)c1` (stereo partly specified), 50.5% (active) and 0.557% (inactive). Next, `Cc1ccccc1S(=O)(=O)N1C[C@@H]2N[C@H](C1)C2c1ccc(-c2cccc(C#N)c2)cc1` (stereo partly specified): 0.966% (inactive) and 11.5% (active); `C[C@H]1CNC(=O)[C@H](Cc2ccc(C(F)(F)F)cc2)CCn2nncc2COC1`: 2.47% (inactive); `CO[C@H]1CC[C@@H]2CCOc3c(C#N)cccc3C(=O)N(C)C[C@@H](OC)[C@@H](C)C(=O)N(C)C[C@H]1O2`: -0.0005% (inactive). As for `O=C(C[C@@H]1CC[C@H](NC(=O)c2ccc3c(c2)OCO3)[C@@H](CO)O1)NCc1ccc(Oc2ccccc2)cc1`, the activation was 0.006% (inactive). Take `O=C(C[C@H]1CC[C@@H]2[C@H](COC[C@H](O)CN2Cc2nccs2)O1)N1CCC(Cc2ccccc2)CC1`: the activation is 0.0115% (inactive).

Turning to `Cc1noc(C)c1S(=O)(=O)Nc1ccc2c(c1)C(=O)N([C@H](C)CO)C[C@H](C)[C@H](CN(C)Cc1ccc(C(=O)O)cc1)OCCCC[C@H](C)O2`, the activation was -0.0005% (inactive). For `Cc1ccc(S(=O)(=O)Nc2cccc3c2O[C@@H](CN(C)C(=O)Nc2ccc(C(F)(F)F)cc2)[C@@H](C)CN([C@H](C)CO)C3=O)cc1`, the activation is 0.002% (inactive). As to `CCS(=O)(=O)N1Cc2cc(C(=O)NCCOC)nc(-c3cccc(-c4ccncc4)c3)c2[C@H]1CCO`, the activation was 0% (inactive).

Turning to `O=C(CC1CC1)N1CC[C@@H]2[C@H]1c1cc(-c3ccc(F)cc3)ccc1N[C@@H]2CO`, the activation is 0.0045% (inactive).

Take `COc1ccc(S(=O)(=O)Nc2ccc3c(c2)CC(=O)N([C@H](C)CO)C[C@@H](C)[C@@H](CN(C)Cc2ccc(C(=O)Nc4ccccc4N)cc2)O3)cc1`: the activation was 0.03% (inactive). On to `O=C(Nc1ccc(F)cc1)N1C[C@@H]2N[C@H](C1)C2c1ccc(/C=C/c2ccccc2)cc1` (stereo partly specified), for which the activation is 1.76% (inactive). Next, `CN(C[C@@H]1[C@@H](c2ccccc2)[C@H](CO)N1CC1CC1)C(=O)c1ccc(F)cc1`: -0.002% (inactive); `C[C@@H]1CN([C@H](C)CO)C(=O)Cc2cc(NC(=O)C3CCCCC3)ccc2O[C@H]1CN(C)Cc1ccc(Cl)c(Cl)c1`: 0.389% (inactive).

In the case of `CC[C@H]1C/C=C\C[C@@H](c2ccccc2)NC(=O)CCC(=O)N1`, the activation was -0.01% (inactive). On to `CCCNC(=O)[C@H]1[C@H](CO)[C@H]2Cn3c(ccc(/C=C/c4ccccc4)c3=O)[C@H]2N1CC1CC1`, for which the activation was 0% (inactive). Take `O=C(C[C@@H]1C[C@@H]2c3cc(NC(=O)c4ccc5c(c4)OCO5)ccc3O[C@@H]2[C@H](CO)O1)NCCN1CCCCC1`: the activation was -0.001% (inactive). Regarding `O=C(C[C@H]1CC[C@H]2[C@@H](COC[C@H](O)CN2Cc2ccc3c(c2)OCO3)O1)N1CCCCC1`, the activation was 0.0435% (inactive). Regarding `CO[C@@H]1CN(C)C(=O)c2ccc(NC(=O)Nc3cc(F)ccc3F)cc2OC[C@H](C)N(C(=O)c2ccccn2)C[C@@H]1C`, the activation was 0.0015% (inactive).

On to `COCC(=O)N1CC(=O)N2[C@H](CO)[C@H](c3ccc(-c4ccccc4F)cc3)[C@@H]2C1`, for which the activation is 0% (inactive).

Regarding `CO[C@H]1CN(C)C(=O)c2cc(NC(=O)C3CCOCC3)ccc2OC[C@H](C)NC[C@@H]1C`, the activation was 0.0005% (inactive).

Turning to `C[C@@H](NC(=O)C[C@H]1CC[C@@H]2[C@@H](COc3ccc(NC(=O)C4CCOCC4)cc3C(=O)N2C)O1)c1ccccc1`, the activation was 0.0015% (inactive). Next, `COc1ccc2c3c([nH]c2c1)[C@@H](CO)NCC31CN(Cc2cc(F)ccc2F)C1`: 0.0025% (inactive); `C[C@H]1CNC(=O)[C@@H](Cc2ccc(C(F)(F)F)cc2)CCn2nncc2COC1`: 7.98% (active); `CCS(=O)(=O)Nc1ccc2c(c1)C(=O)N(C)[C@H]1CC[C@H](CC(=O)NCCCN3CCOCC3)O[C@H]1CO2`: 0% (inactive). Take `O=C(C1CCOCC1)N1CC(=O)N2[C@H](CO)[C@@H](c3ccc(/C=C/c4ccccc4)cc3)[C@H]2C1`: the activation was 0.002% (inactive). Turning to `COCC#Cc1ccc([C@H]2[C@@H](CO)N3CCCCN(C(=O)NC4CCCC4)C[C@H]23)cc1`, the activation is 0.001% (inactive).

Take `COc1ccc(S(=O)(=O)Nc2ccc3c(c2)C(=O)N([C@@H](C)CO)C[C@H](C)[C@H](CN(C)S(=O)(=O)c2ccc(Cl)cc2)OCCCC[C@H](C)O3)cc1`: the activation was 0.0535% (inactive). Consider `Fc1cccc(-c2ccc(C3[C@@H]4CN(Cc5cncnc5)C[C@H]3N4)cc2)c1` (stereo partly specified), for which the activation was 0.047% (inactive) and 0.0125% (inactive). Next, `COc1ccc(S(=O)(=O)Nc2ccc3c(c2)CC(=O)N([C@H](C)CO)C[C@@H](C)[C@H](CN(C)Cc2ccc(C(=O)Nc4ccccc4N)cc2)O3)cc1`: 0.03% (inactive); `CO[C@H]1CC[C@H]2CCOc3c(C#N)cccc3C(=O)N(C)C[C@H](OC)[C@H](C)C(=O)N(C)C[C@@H]1O2`: -0.0005% (inactive); `COc1ccccc1-c1ccc([C@H]2[C@@H](CO)N[C@@H]2CNC(=O)C2CC2)cc1`: 0.001% (inactive). For `C[C@H]1CN([C@@H](C)CO)C(=O)Cc2cc(NS(=O)(=O)c3ccc(Cl)cc3)ccc2O[C@H]1CN(C)C(=O)Nc1ccc(C(F)(F)F)cc1`, the activation is -0.003% (inactive). As to `COc1ccc(S(=O)(=O)Nc2ccc3c(c2)CC(=O)N([C@H](C)CO)C[C@H](C)[C@H](CN(C)Cc2ccc(C(=O)Nc4ccccc4N)cc2)O3)cc1`, the activation was 15.1% (active). As for `CN(C)C(=O)c1cccc(-c2ccc(C3[C@@H]4CN(Cc5ccccc5F)C[C@H]3N4)cc2)c1` (stereo partly specified), the activation was 1.26% (inactive) and 21.9% (active). Next, `Fc1ccc(-c2ccc(C3[C@@H]4CN(Cc5ccccc5)C[C@H]3N4)cc2)cc1` (stereo partly specified): 1.66% (inactive) and 0.0585% (inactive); `COc1ccccc1NC(=O)N1C[C@@H]2N[C@H](C1)C2c1ccc(-c2cccc(C#N)c2)cc1` (stereo partly specified): 0.02% (inactive) and 0.24% (inactive); `Fc1cccc(CN2C[C@@H]3N[C@H](C2)C3c2ccc(/C=C/c3ccccc3)cc2)c1` (stereo partly specified): 3.54% (inactive) and 8.86% (active). With `Cc1noc(C)c1S(=O)(=O)N(C)C[C@H]1Oc2c(NS(=O)(=O)c3cn(C)cn3)cccc2C(=O)N([C@@H](C)CO)C[C@@H]1C`, the activation is -0.005% (inactive). In the case of `CN(C)C(=O)c1ccc(-c2ccc([C@@H]3[C@@H](CO)N4C(=O)CN(C(=O)CC5CC5)C[C@H]34)cc2)cc1`, the activation was 0.005% (inactive). Next, `C/C=C/c1ccc([C@@H]2[C@H](CO)N(C(C)=O)[C@H]2CN(C(C)=O)C2CCCC2)cc1`: 0.004% (inactive); `CO[C@H]1CN(C)C(=O)c2cc(NC(=O)Nc3cccc(Cl)c3)ccc2OC[C@H](C)N(C(=O)Nc2c(C)noc2C)C[C@@H]1C`: 0.004% (inactive); `O=C(c1cccc(F)c1)N1CC(=O)N2[C@@H](CO)[C@H](c3ccc(C4=CCCCC4)cc3)[C@@H]2C1`: 0.025% (inactive). In the case of `O=C1CNC[C@@H]2[C@H](c3ccc(-c4ccccc4F)cc3)[C@@H](CO)N12`, the activation is 0% (inactive). Regarding `CCCN(C)C[C@H]1OCCCC[C@@H](C)Oc2ccc(NC(=O)CCCN(C)C)cc2C(=O)N([C@H](C)CO)C[C@@H]1C`, the activation was 0.002% (inactive). On to `C/C=C/c1ccc([C@@H]2[C@@H](CO)N3C(=O)CN(Cc4ccc(F)cc4)C[C@@H]23)cc1`, for which the activation is 0.0005% (inactive). Next, `N#C[C@@H]1[C@@H](c2ccccc2-c2cccc(F)c2)[C@H](CO)N1C(=O)C1CC1`: 0.0185% (inactive); `CNC[C@H]1OCc2cn(nn2)CCCC(=O)N([C@@H](C)CO)C[C@H]1C`: 0.005% (inactive). For `COc1ccc2c3c(n(C)c2c1)[C@H](CO)N(C)CC31CN(S(=O)(=O)c2cccs2)C1` the value was 0.001% (inactive). As for `CN(C)C(=O)c1cccc(-c2ccc([C@@H]3[C@@H](CO)N4CCCCN(CC5CCOCC5)C[C@@H]34)cc2)c1`, the activation is 0.001% (inactive). For `CO[C@@H]1CC[C@@H]2CCOc3c(C#N)cccc3C(=O)N(C)CCCC(=O)N(C)C[C@H]1O2`, the activation is 0% (inactive).

Regarding `Cc1nn(C)cc1NC(=O)C[C@@H]1CC[C@@H]2[C@@H](COc3ccc(NC(=O)c4cccc(F)c4)cc3C(=O)N2C)O1`, the activation is 0.0025% (inactive). Next, `C/C=C/c1ccc([C@@H]2[C@H](CO)N3CCCCN(S(=O)(=O)c4ccc(OC)cc4)C[C@@H]23)cc1`: 0.0005% (inactive); `CN1CCN(C(=O)C[C@H]2C[C@H]3c4cc(NS(C)(=O)=O)ccc4O[C@H]3[C@H](CO)O2)CC1`: 0% (inactive).
